Experimental data: PubChem BioAssay AID504441 (Broad Institute, 2011)
The whole screen tested about 310,000 compounds, of which about 1,300 (0.42%) were called active. Many of the other results were omitted from the sample, so actives are more common in it than they were. Unmarked numbers belong to inactive results. No stated cut-off is given here; in the data, active means inhibition above about 50%; inactive means the rest.

The compounds below were run against Dual specificity tyrosine-phosphorylation-regulated kinase 1A (Rattus norvegicus) (UniProt Q63470) (assay: rat Dyrk1A kinase inhibitors, primary screen, biochemical, single point, plate reader (AID 504441;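 further: plate controls were vehicle with enzyme for no effect and no enzyme for full effect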)). Details: ADP-Glo luminescence, NFATc1 peptide, at 12.5 µM, stronger effect = higher value.

SMILES	inhibition
CCOc1cc(/C=C2\SC(N3CCCC(C)C3)=NC2=O)ccc1O (centres undefined)	31.5%
CN(C(=O)c1cccc(NC(=O)Cc2ccc(NC(=O)C3CCCN(C(=O)C4CCCC4)C3)cc2)c1)C1CCC1 (centres undefined)	2.93%
Oc1ccc(-c2[nH]ncc2-c2nc3ccccc3s2)c(O)c1	66.5% (active)
O=[N+]([O-])c1cc(Br)c(O)c(/C=N/Nc2nc3ccccc3s2)c1	32.7%
CC1CN(c2nc(Nc3ccccc3)nc(N)c2[N+](=O)[O-])CC(C)O1 (centres undefined)	42%
CCCCNC(=O)C(C)N(CCN(C)C)C(=O)CCCN1C(=O)NC(c2ccc(Cl)cc2)C(C(=O)OCc2ccccc2)=C1C (centres undefined)	5.26%
N#CCc1c[nH]c2ccc([N+](=O)[O-])cc12	20%
COc1ccc(Oc2cn[nH]c2-c2ccc(OC)cc2O)cc1	11.8%
O=C1NC(=O)C(CCc2ccccc2)(c2ccccc2)N1 (centres undefined)	-4.85%
O=C1CSC(=S)N1/N=C/c1ccc(O)c([N+](=O)[O-])c1	90.8% (active)
CC(=O)Oc1cccc(C(=O)Nc2ccccc2NC(=O)c2cccc(OC(C)=O)c2)c1	-0.37%
CCN(CC)c1ccc(NC(=O)CCc2nnc3ccc(N4CCCCC4)nn23)c(C)c1	59.6% (active)
CCc1ccc(C(=O)C(C)OC(=O)CN2C(=O)NC3(CCCC3)C2=O)cc1 (centres undefined)	0.139%
c1ccc(C(=NNc2nc3ccccc3s2)c2ccccn2)cc1	12.7%
O=C(NCC1(N2CCCCC2)CCCCC1)c1cccc(S(=O)(=O)Nc2ccccc2Cl)c1	-5.86%
CCOCCCNC(=O)C(NC(=O)c1ccc(=O)[nH]c1)c1ccc(Cl)cc1 (centres undefined)	62.1% (active)
Cc1cccc(NC(=S)N2CCC(C(=O)c3ccc(F)cc3)CC2)c1	10.4%
NC(=O)C1(Nc2ccccc2Cl)CCCC1	-0.756%
CCOC(=O)C1CCCN(C(=O)C2CCN(S(=O)(=O)c3ccc(Cl)c(C(F)(F)F)c3)CC2)C1 (centres undefined)	-9.38%
CCOc1ccc(CCNC(=O)CCc2nnc3ccc(N4CCCC4)nn23)cc1OCC	17.6%

SMILES	inhibition
COc1ccc(N=C2C=CC(=O)O2)cc1	7.98%
CC(=O)Nc1cccc(Nc2nc(-c3cccs3)nc3ccccc23)c1	26.8%
O=C(COC(=O)c1ccc(F)cc1)Nc1ccc2c(c1)OCO2	-0.789%
COc1cc2c(cc1OC)C1C(=O)c3cc(OS(C)(=O)=O)c(OC)cc3C1N(C)C2=O (centres undefined)	3.14%
COc1cccc(NC(=S)N(CCc2c(C)[nH]c3ccccc23)Cc2ccco2)c1	7.39%
O=C(Nc1ccc2ccccc2c1[N+](=O)[O-])c1ccccc1	3.22%
Nc1nc(NCCCN2CCOCC2)nc(Nc2ccccc2)c1[N+](=O)[O-]	67.2% (active)
CCOC(=O)Cn1c(=O)n(Cc2ccc(OC)cc2)c(=O)c2cccnc21	2.78%
O=C(OC12CC3CC(CC(C3)C1)C2)c1ccc(NCc2cc(O)ccc2O)cc1	1.7%
CC/C(=C(/c1ccccc1)c1ccc(OCC[N+](C)(C)C)cc1)c1ccccc1	7.18%
CCOc1cc(/C=C2\SC(N3CCCCC3)=NC2=O)ccc1O	62.2% (active)
CN(c1ccc(O)cc1)c1nc(-c2cccnc2)cs1	3.73%
Cc1ccnc(NS(=O)(=O)c2ccc(NC(=O)c3oc4ccccc4c3C)cc2)n1	28.5%
O=[N+]([O-])c1ccc(COc2ccccc2CN2CCOCC2)cc1	4.81%
Oc1cccc(CCc2ccccn2)c1	7.91%
COC(=O)C(C)Oc1ccc2c(c1)O/C(=C\c1cccc(Br)c1)C2=O (centres undefined)	-2.95%
Nc1nc(SCc2ccc([N+](=O)[O-])cc2)c2ncn(C3OC(CO)C(O)C3O)c2n1 (centres undefined)	56.9% (active)
Oc1ccc2nc(Cc3ccccc3)[nH]c2c1	10.9%
O=C1c2ccccc2C(=O)C1C(=O)C1CC1	-4.93%
